Tau ThT inhib: qHTS for Inhibitors of Tau Fibril Formation, Thioflavin T Binding | recombinant tau K18 P301L, heparin-induced fibrillization, ThT fluorescence | Potency, µM (highest dose often 57.4 µM), inactives show at the top dose activity, negative = inhibition, hits mostly inhibitors | hit rate 2.1% among 270,000; further: nearly all actives have a fitted effect of over 55% in size
Target sequence (P10636 561-689 P618L limits assumed): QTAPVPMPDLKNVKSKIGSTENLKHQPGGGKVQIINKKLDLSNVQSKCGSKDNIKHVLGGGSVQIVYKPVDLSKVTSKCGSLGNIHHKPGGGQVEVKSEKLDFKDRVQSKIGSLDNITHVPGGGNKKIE
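Aggregation was driven by heparin (20 uM final) acting on recombinant tau […] bearing P301L in 100 mM sodium acetate pH 7; fibrils were detected with Thioflavin T.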
Tau fibril FP: qHTS for Inhibitors of Tau Fibril Formation, Fluorescence Polarization. K18 P301L tau heparin fibrillization, Alexa594 FP, 6 h. AID 1468, 2008. hit rate 0.39% among 280,000. Potency, µM (top dose mostly 57.7 µM), for inactives: top-dose activity, negative = inhibition, usual class: inhibitors; further: nearly all actives have a fitted effect of over 55% in size
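Human K18 P301L fragment (15 uM unlabeled plus 0.24 uM Alexa 594-labeled) in 100 mM sodium acetate pH 7 with compound, aggregation induced by 20 uM heparin for 6 hr at 37 C. ThT (30 uM) added for 1 hr, then Alexa 594 FP read.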
Sfp PPTase inh: qHTS Assay for Inhibitors of Bacillus subtilis Sfp phosphopantetheinyl transferase (PPTase). 4'-phosphopantetheinyl transferase ffp (Bacillus subtilis), Q9F4F7. Biochemical Sfp PPTase activity, qHTS. Potency, µM, inactives show largest response in the series, negative = inhibition, actives largely listed as inhibitors. hit rate 3.5% among 310,000;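 further: the enzyme is Sfp with the accession as filed and its product quenches rhodamine fluorescence; 0% = enzyme reaction without inhibitor and -100% = no enzyme wells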
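Fluorescence-quenching assay with 15 nM Sfp, 5 uM rhodamine-CoA and 12.5 uM BHQ-2-labelled ybbR peptide in pH 7.6 Hepes/MgCl2 buffer. Enzyme was pre-incubated with compound for 15 min at room temperature. Rate was taken from the 30-min fluorescence change (525/598 nm).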
Tau fluor cs: Counterscreen qHTS for Inhibitors of Tau Fibril Formation, Fluorescence Polarization. tau K18 P301L Alexa594 fluorescence, heparin fibrillization. Potency, µM (top dose mostly 57.7 µM), for inactives: at the top dose activity change, negative = decrease. hit rate 0.93% among 280,000. AID 1463, 2008; further: nearly all actives have a fitted effect of over 55% in size
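Human tau K18 P301L (15 uM unlabeled, 0.24 uM Alexa 594-labeled) in 100 mM sodium acetate pH 7 with 20 uM heparin, 6 hr at 37 C. ThT 30 uM added, 1 hr ambient; Alexa 594 FP and total fluorescence read at 555/632 nm.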
VDR inhibitor: Inhibitors of the vitamin D receptor (VDR): qHTS; VDR-SRC2-3 peptide fluorescence polarization, 2 h; Potency, µM, inactives show max response, negative = inhibition, usual class: inhibitors; hit rate 0.93% among 400,000; AID 504847, 2011
Target sequence (P11473 whole entry, looked up): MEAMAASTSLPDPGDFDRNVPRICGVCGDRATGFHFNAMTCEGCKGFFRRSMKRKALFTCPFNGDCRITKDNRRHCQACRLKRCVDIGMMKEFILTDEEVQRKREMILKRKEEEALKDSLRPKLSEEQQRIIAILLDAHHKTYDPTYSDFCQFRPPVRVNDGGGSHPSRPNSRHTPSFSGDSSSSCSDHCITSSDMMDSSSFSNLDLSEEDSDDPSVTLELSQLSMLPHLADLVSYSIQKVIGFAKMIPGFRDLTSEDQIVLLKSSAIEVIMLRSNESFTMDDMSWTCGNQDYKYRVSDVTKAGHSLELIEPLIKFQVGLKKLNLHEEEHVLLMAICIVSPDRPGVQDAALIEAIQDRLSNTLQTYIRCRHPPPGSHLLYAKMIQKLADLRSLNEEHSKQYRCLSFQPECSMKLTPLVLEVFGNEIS
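Fluorescence polarization assay measuring small-molecule disruption of VDR binding to the coregulator peptide SRC2-3. Compounds were pin-transferred (23 nl) into the reagent mix and incubated 2 h at room temperature before reading.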
PLK1 PBD inh: qHTS for Inhibitors of PLK1-PDB (polo-like kinase 1 - polo-box domain): Primary Screen | hit rate 2.8% among 360,000 | Serine/threonine-protein kinase PLK1 (Homo sapiens), P53350 | Plk1 PBD binding of FITC phosphopeptide, fluorescence polarization | Potency, µM, inactives show max response, negative = inhibition, most hits filed as inhibitors | AID 720504, 2013; further: series mostly up to about 57 µM; nearly all actives have a fitted effect of over 65% in size
The depositor's hits bear a star; ? = inconclusive; · = no result given; ! = a repeat was not active; [ ] = remark or other dose. Rows were chosen to be rich in hits. Some 6% of all compounds tested hit in one or more screens of this group. The call rests on the fitted dose curve; in most records, active means well fitted curve in the direction sought with a large enough effect; inconclusive means small, poorly fitted or top-dose-only effect, or another doubt; inactive means no such curve, though single readings can be large; an effect the other way counts as inactive or inconclusive. Unless noted, on the % scale 0 is the no-effect control and ±100 the full control effect; potency means the concentration at half of the fitted maximal effect.

SMILES	Tau ThT inhib	Tau fibril FP	Sfp PPTase inh	Tau fluor cs	VDR inhibitor	PLK1 PBD inh
CC(C)[C@H](NC(=O)[C@@H](Cc1c[nH]c2ccccc12)NC(=O)[C@H](Cc1ccc(O)cc1)NC(=O)[C@@H](N)CC(=O)O)C(=O)N[C@H](Cc1c[nH]c2ccccc12)C(=O)N[C@H](Cc1c[nH]c2ccccc12)C(=O)N[C@@H](CCCCN)C(N)=O	·	·	-14%	·	-1%	·
CCOC(=O)NNc1ccc2nonc2c1[N+](=O)[O-]	13µM*	?	20µM*	-29%	35µM*	8.4µM*
CC(C)CNC(=O)c1cccc(NC(=O)C(C)Oc2ccccc2)c1 (stereo not given)	3%	0%	9%	7%	3%	27µM*
c1ccc(COc2ccc(-c3sc(Nc4ccccc4)n[n+]3-c3ccccc3)cc2)cc1	·	·	56µM*	·	·	·
NC1=NC[C@H](Cc2ccc(O)cc2)N1CCc1cccc2ccccc12	?	0%	-9%	-9%	-9%	0%
COc1ccccc1CN1CCCC2(CCN(S(=O)(=O)c3ccccc3)CC2)C1	·	·	13%	·	2%	·
O=C(NC(=S)NNC(=O)c1cc2ccccc2cc1O)c1ccco1	13µM*	12%	9%	-29%	?	-18%
CCCCOC(=O)c1ccc(OC(=O)c2sc3ncn(Cc4ccccc4Cl)c(=O)c3c2C)cc1	-10%	-4%	·	-11%	19%	·
Cc1csc2nc(-c3ccc(NS(=O)(=O)c4cc(F)ccc4F)cc3)cn12	-15%	13%	·	-29%	-4%	·
O=C(O)CCCCCCCCCCCc1ccccc1	?	12%	17%	4%	-13%	24µM*
Cc1ccc(N2C3=C(C(=O)CC(C)(C)C3)C(c3cn(C)nc3C)C3=C2CC(C)(C)CC3=O)cc1	·	·	·	·	20µM*	3.8µM*
COc1ccc(/C=C2/CCc3ccccc3C2=O)cc1CN1CCOCC1	?	3%	1%	-10%	-5%	-10%
CCN(CC)S(=O)(=O)c1cccc(C(=O)NCC2CCCO2)c1 (stereo not given)	-5%	-2%	4%	-2%	19%	-4%
O=c1c2ccccc2nc2ccc(NCc3ccco3)nn12	18µM*	22µM*	40µM*	-22%	1%	-9%
CC(C)(C)N1C(=O)c2ccc(C(=O)Nc3cc(C(=O)O)cc(C(=O)O)c3)cc2C1=O	·	·	22%	·	2%	2%
CCOC(=O)c1ccc(NC(=O)NCc2ccccn2)cc1	·	·	-6%	·	13%	-8%
O=C(CCCC(=O)N/N=C\c1ccccn1)N/N=C\c1ccccn1	3%	0%	40µM*	0%	-10%	-8%
CC1CCCCC12NC(=S)N(c1ccccc1)N2 (stereo not given)	25µM*	?	18µM*	-22%	1%	-15%
Cc1cc(NC(=O)c2ccc3c(c2)N(Cc2cccc(Cl)c2)C(=O)c2ccccc2S3(=O)=O)ccc1Br	6%	?	·	-15%	9%	·
O=c1[nH]c(=S)[nH]c2c1C(c1ccc(Br)cc1)c1c([nH]c(=S)[nH]c1=O)O2	·	·	45µM*	·	89µM*	6µM*
Cc1ccc(C2=N/C(=C\N3CCCCC3)C(=O)O2)cc1	-15%	6%	50µM*	-29%	-16%	-2%
CCOC(=O)c1[nH]c2c(c1Cc1ccccc1)C(=O)CC(c1ccccc1)C2 (stereo not given)	-6%	-12%	·	-28%	-11%	·
COc1cc(CNC(=O)c2sc3ncccc3c2-n2cccc2)cc(OC)c1OC	-8%	-4%	·	-18%	0%	·
CCCCC/C=C/C=C1/C(=O)C=C[C@@H]1C/C=C\CCCC(=O)O	16µM*!	?	56µM*!	-4%	20µM*	·
CCOc1ccc(/C=C2\SC(=S)N(CCC(=O)O)C2=O)cc1	?	3%	8%	-1%	8%	-11%
SMILES	Tau ThT inhib	Tau fibril FP	Sfp PPTase inh	Tau fluor cs	VDR inhibitor	PLK1 PBD inh
O=C(Nc1cccc(Cl)c1)c1ccc(F)c(S(=O)(=O)NCc2ccc3c(c2)OCO3)c1	-14%	?	7%	16µM*[quencher]	?	-22%
CC(C)C(CC(=O)NCc1ccco1)c1ccco1 (stereo not given)	-18%	-1%	28µM*	0%	-1%	-13%
COc1cc(CN(C)CCc2ccccn2)cc(OC)c1OC	-1%	6%	-96%	-2%	13%	-3%
CCc1nnc(NS(=O)(=O)c2ccc(NC(=O)c3ccccc3)cc2)s1	·	1%	16%	10%	-5%	-10%
COc1cc(C(=O)/C=C/c2cccnc2)c([N+](=O)[O-])cc1OC	·	·	·	·	50µM*	-20%
COc1ccccc1NC(=S)NC(=O)/C=C/c1ccco1	?	-13%	?	-15%	?	?
Clc1ccccc1/C=N/NC1=Nc2cccc3cccc1c23	2µM*	3%	-1%	-28%	-4%	-5%
CCN(CC)c1ccc2cc(-c3nc4ccccc4n3C)c(=O)oc2c1	?	5%	7%	-9%	?	-2%
CCOc1ccccc1C1C(C#N)=C(N)SC(N)=C1C#N	?	-5%	45µM*	-17%	?	-12%
O=C(CSc1n[nH]c(-c2ccccc2)n1)NCCc1ccccc1	-11%	-3%	·	-8%	4%	·
NS(=O)(=O)c1ccc(NC(=S)NCC2CCCO2)cc1 (stereo not given)	2%	0%	45µM*	0%	-19%	24µM*
CC(=O)Nc1ccc(S(=O)(=O)NCC(=O)N2CCN(S(=O)(=O)c3cccs3)CC2)cc1	·	·	·	·	-8%	15µM*
CCCCC1(CO)C(=O)N(c2ccccc2)N(c2ccccc2)C1=O	·	-4%	-3%	-4%	-18%	-16%
C=CCN1C(=O)N/C(=C/c2ccc(N3CCOCC3)o2)C1=O	7.9µM*	?	?	-28%	·	·
NC(=O)c1nc(Nc2ccccc2)sc1NC(=O)c1ccccc1Br	?	?	·	?	4%	·
O=C1[C@H]2[C@H]3[C@H](O)[C@H](O)C/C(=N/OCc4ccccc4)[C@H]3CC[C@@H]2C(=O)N1Cc1ccc2c(c1)OCO2	-8%[11.5 µM]	-1%[11.6 µM]	20%	-11%[11.6 µM]	·	·

Screens as filed in PubChem BioAssay.
